This note sets out measurements from PubChem BioAssay.

The source made the active and inactive calls.

Experiment [1] relates to Wnt5a (protein binding on small-molecule microarray). Nature of the experiment: small molecules binding Wnt5a protein – biophysical, small-molecule microarray, 635/667 nm fluorescence, primary screen (AID 1142).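 Note: fluorescence read at 667 nm with signal to noise per printed feature.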 As to conditions: 635 nm fluorescence, higher = more signal.
The nature of experiment [2]: ATP-based viability of Huh7 replicon cells – cell-based, CellTiter-Glo luminescence, basal, 48 h, cytotoxicity control for HCV replication inhibitor project, primary screen (AID 1143).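 Note: Huh7 hepatoma cells carrying a hepatitis C replication reporter with no stimulus; test concentration not given here.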 As to conditions: higher = more signal, called active from +8 up or from −8 down. A general note: A replicon is a self-replicating genome or part of one, used to study replication in cells.

Experiment [3] can be described thus: basal CRE-LacZ reporter activity in PC12 – cell-based, unstimulated, primary screen (AID 1145). As to conditions: no forskolin, luminescence, 4.5 h, higher = more signal, called active from +8 up or from −8 down.
Experiment [4] is described as follows: forskolin-driven CRE-LacZ activity in PC12 – cell-based, CRE-LacZ reporter, forskolin-stimulated, primary screen (AID 1146).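 Note: PC12 cells with 6xCRE LacZ reporter stimulated by forskolin 10 µM; beta-galactosidase reporter signal reflecting CREB driven transcription.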 The settings on record: luminescence, 4.5 h, higher = more signal, called active from +8 up or from −8 down.
Experiment [5] concerns the target Streptavidin (Streptomyces avidinii) (UniProt P22629). The experiment in a line: compounds binding control protein streptavidin – biophysical, small-molecule microarray, 635/667 nm fluorescence, artefact control for SMM compound annotation, primary screen (AID 1147).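 Note: signal reflects streptavidin binding to arrayed compounds as a control protein.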 As to conditions: higher = more signal.
A short description of experiment [6]: probe aInhba binding on compound microarray – biochemical, small-molecule microarray, 635/667 nm fluorescence, primary screen (AID 1148).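 Note: score merges 667nm spot fluorescence with signal-to-noise for antibody binding to printed compounds.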 The settings on record: higher = more signal.
Experiment [7] addresses Torsin-1A (Homo sapiens) (UniProt O14656). Nature of the experiment: TOR1A wild-type binding on microarray – cell lysate, small-molecule microarray, lysate, 635/667 nm, primary screen (AID 1149). As to conditions: COS7 hTOR1A-WT lysate, 635 nm fluorescence, higher = more signal.
Experiment [8] shares this target. Nature of the experiment: torsin A mutant lysate binding on microarrays – cell lysate, small-molecule microarray, COS7 lysate, 635/667 nm fluorescence, primary screen (AID 1150).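 Note: score pools 667 nm emission and signal to noise measuring lysate protein binding.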 As to conditions: COS7 hTOR1A mutant lysate, 635 nm fluorescence, higher = more signal.
The subject of experiment [9] is Sonic hedgehog protein (Shh). The experiment in a line: Sonic hedgehog microarray binding compounds – biochemical, small-molecule microarray, 635/667 nm fluorescence, primary screen (AID 1151).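 Note: Shh protein binding to compounds spotted on small-molecule microarray slides; score combines spot fluorescence intensity with signal-to-noise across triplicate slides.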 The settings on record: 635 nm fluorescence, higher = more signal.
Experiment [10] can be described thus: optical density shifts of acrAB sulA E. coli – strain DRC41, OD650, 48 h, E. coli filamentation inducer project, primary screen (AID 1152).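 Note: E. coli MC1000 strain DRC41 lacking acrAB efflux pump and sulA.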 As to conditions: higher = more signal, called active from +8 up or from −8 down.
A short description of experiment [11]: probe aLefty1 binding on compound microarray – biochemical, small-molecule microarray, 635/667 nm fluorescence, primary screen (AID 1153).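 Note: score merges spot fluorescence with signal-to-noise ratio from the scanned slide images.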 As to conditions: higher = more signal.
Experiment [12] in a line: plasmodial surface anion channel blockers, osmotic lysis – cell-based, P. falciparum Indochina, OD700, 1 h, primary screen (AID 1154). As to conditions: P. falciparum Indochina infected RBC osmotic lysis, higher = more signal, called active from +8 up or from −8 down.
A short description of experiment [13]: plasmodial surface anion channel blockers, osmotic lysis – cell-based, P. falciparum Indochina, OD700, 2 h, primary screen (AID 1155).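 Note: lysis reports solute entry through the parasite surface anion channel PSAC.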 The settings on record: P. falciparum Indochina infected erythrocytes, higher = more signal, called active from +8 up or from −8 down.
A short description of experiment [14]: changes in parasitized red cell lysis, either direction – P. falciparum Indochina, OD700, 3 h, PSAC antagonist project, primary screen (AID 1156). The settings on record: P. falciparum-infected erythrocytes, osmotic lysis, higher = more signal, called active from +8 up or from −8 down.
The nature of experiment [15]: plasmodial surface anion channel blockers, osmotic lysis – cell-based, P. falciparum Indochina, OD700, 18 h, primary screen (AID 1157). The settings on record: P. falciparum Indochina infected erythrocytes, osmotic lysis OD700, 18 h; higher = more signal, called active from +8 up or from −8 down.
Experiment [16] in a line: S6 kinase pathway phospho-S6 level changes – cell-based, A549, cytoblot, luminescence, serum-stimulated, primary screen (AID 1158).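 Note: serum-stimulated A549 lung adenocarcinoma cells; signal is phosphorylated S6 detected by cytoblot immunostaining with HRP secondary.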 The settings on record: 5 h, higher = more signal.
The target in experiment [17] is NADPH oxidase 2 (Homo sapiens) (UniProt P04839). Nature of the experiment: compounds shifting NOX2 Amplex Red fluorescence – cell-based, HEK293-NOX2, PMA-stimulated, NOX inhibitor project, primary screen (AID 1159). Note: test concentration not given here. As to conditions: 45 min, higher = more signal, called active from +8 up or from −8 down.
NADPH oxidase 2 (Homo sapiens), sequence (P04839 whole entry, looked up): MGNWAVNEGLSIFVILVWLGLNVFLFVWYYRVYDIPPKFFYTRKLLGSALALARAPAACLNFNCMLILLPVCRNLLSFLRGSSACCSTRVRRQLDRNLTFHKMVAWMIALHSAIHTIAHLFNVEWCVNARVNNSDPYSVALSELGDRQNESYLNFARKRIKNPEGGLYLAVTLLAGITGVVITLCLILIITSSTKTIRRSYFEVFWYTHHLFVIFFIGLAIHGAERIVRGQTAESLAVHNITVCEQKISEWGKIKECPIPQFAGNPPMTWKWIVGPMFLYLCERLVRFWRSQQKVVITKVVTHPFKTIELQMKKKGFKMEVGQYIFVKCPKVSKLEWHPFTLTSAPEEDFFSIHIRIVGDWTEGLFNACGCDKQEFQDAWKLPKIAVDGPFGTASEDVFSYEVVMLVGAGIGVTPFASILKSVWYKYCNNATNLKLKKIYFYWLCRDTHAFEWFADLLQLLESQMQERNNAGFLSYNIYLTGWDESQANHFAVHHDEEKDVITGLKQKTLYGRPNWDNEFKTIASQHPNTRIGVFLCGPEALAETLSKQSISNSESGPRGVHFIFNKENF
In experiment [18] the target is NADPH oxidase 4 (Homo sapiens) (UniProt Q9NPH5). Nature of the experiment: compounds shifting NOX4 Amplex Red fluorescence – cell-based, HEK293-NOX4, tetracycline-induced, NOX inhibitor project, primary screen (AID 1160). The settings on record: HEK293-NOX4, Amplex Red H2O2 fluorescence, 45 min; higher = more signal, called active from +8 up or from −8 down.
NADPH oxidase 4 (Homo sapiens), sequence (Q9NPH5 whole entry, looked up): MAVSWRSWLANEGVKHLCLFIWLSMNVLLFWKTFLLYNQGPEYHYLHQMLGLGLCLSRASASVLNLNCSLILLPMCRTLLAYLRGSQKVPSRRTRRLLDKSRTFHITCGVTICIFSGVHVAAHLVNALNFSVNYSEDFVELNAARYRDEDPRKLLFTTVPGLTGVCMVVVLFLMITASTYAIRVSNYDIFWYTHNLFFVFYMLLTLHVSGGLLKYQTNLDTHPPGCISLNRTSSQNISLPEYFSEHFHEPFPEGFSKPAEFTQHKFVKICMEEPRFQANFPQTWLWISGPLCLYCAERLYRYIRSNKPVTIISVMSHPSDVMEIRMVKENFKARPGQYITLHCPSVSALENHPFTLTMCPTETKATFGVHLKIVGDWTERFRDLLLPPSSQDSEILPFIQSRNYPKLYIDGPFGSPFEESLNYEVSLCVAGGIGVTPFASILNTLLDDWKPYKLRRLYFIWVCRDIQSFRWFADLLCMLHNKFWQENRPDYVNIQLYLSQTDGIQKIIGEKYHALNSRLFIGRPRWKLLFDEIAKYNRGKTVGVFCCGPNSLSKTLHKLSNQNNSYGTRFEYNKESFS
The target of experiment [19] is NADPH oxidase 5 (Homo sapiens) (UniProt Q96PH1). The experiment in a line: compounds shifting NOX5 Amplex Red fluorescence – cell-based, HEK293-NOX5, NOX inhibitor project, primary screen (AID 1161). As to conditions: HEK293-NOX5, ionomycin, 45 min, higher = more signal.
NADPH oxidase 5 (Homo sapiens), sequence (Q96PH1 whole entry, looked up): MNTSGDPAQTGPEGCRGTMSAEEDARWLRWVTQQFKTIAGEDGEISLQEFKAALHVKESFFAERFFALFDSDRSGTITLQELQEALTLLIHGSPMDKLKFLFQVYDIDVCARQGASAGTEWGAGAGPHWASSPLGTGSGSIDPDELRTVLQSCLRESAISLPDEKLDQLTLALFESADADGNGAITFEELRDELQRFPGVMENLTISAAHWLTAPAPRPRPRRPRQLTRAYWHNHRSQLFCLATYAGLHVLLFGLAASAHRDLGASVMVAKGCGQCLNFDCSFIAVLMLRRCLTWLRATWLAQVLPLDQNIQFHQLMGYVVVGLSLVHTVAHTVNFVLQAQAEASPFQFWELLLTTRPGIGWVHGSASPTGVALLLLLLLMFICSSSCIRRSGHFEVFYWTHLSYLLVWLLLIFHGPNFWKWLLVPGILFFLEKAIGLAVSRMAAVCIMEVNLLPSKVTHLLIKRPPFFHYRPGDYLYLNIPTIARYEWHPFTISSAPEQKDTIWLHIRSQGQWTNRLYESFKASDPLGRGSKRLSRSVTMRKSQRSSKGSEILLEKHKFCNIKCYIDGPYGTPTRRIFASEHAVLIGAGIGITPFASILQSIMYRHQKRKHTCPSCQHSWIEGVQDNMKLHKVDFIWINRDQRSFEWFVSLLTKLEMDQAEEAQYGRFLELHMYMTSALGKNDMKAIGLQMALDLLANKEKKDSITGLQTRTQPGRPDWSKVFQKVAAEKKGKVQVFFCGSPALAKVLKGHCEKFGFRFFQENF

Torsin-1A (Homo sapiens), sequence (O14656 whole entry, looked up): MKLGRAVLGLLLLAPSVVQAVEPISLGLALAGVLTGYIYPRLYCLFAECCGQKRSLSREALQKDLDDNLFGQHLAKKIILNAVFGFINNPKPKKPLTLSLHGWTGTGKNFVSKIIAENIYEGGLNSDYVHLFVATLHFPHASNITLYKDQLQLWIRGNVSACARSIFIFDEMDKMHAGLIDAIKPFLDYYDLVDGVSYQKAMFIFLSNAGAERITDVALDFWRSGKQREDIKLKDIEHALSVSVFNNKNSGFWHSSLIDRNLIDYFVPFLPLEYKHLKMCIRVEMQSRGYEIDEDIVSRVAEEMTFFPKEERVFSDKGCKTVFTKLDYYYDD
Streptavidin (Streptomyces avidinii), sequence (P22629 whole entry, looked up): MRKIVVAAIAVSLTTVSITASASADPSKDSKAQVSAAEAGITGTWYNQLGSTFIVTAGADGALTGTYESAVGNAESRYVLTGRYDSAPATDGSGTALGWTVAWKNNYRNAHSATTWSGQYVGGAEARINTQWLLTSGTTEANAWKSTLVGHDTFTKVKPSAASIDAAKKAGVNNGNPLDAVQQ

For the compound `C=CCNC(=O)[C@H]1[C@@H]2C(=O)O[C@@H](c3ccccc3)[C@@H](c3ccccc3)N2[C@@H](c2ccccc2OCCO)[C@]12C(=O)N(C(=O)OCCOC)c1ccc(C#CCC(C(=O)OC)C(=O)OC)cc12`, the composite z-score is 0.302 in experiment [1]; -0.204 in experiment [5]; 0.225 in experiment [6]; 0.825 in experiment [7]; 0.946 in [8]; 1.81 in [9]. This compound registered a composite z-score in experiment [11] of 0.042. In addition, the z-score in [2] was -3.84 (inactive); in experiment [3] it was 0.775 (inactive); in experiment [4], 0.105 (inactive); in [10], 2.88 (inactive); in experiment [12], 2.93 (inactive); in experiment [13] it was -0.183 (inactive). For the same compound, the z-score in experiment [14] is 0.824 (inactive); in experiment [15], -2.13 (inactive); in experiment [16], 2.23; in experiment [17], 0.819 (inactive); in [18], 0.0202 (inactive); in experiment [19], 0.521.
For `O=C(CS)NCCCCCNC(=O)[C@H]1C[C@H]2C(=O)N[C@@H](Cc3ccccc3)C(=O)N2[C@H]1c1ccc(O)cc1`, the composite z-score in [1] turned out to be 0.252; in [5] it was 0.0842; in [6], 0.0018; in experiment [7], 1.04; in [8], 0.746; in [9] it was 2.09. This compound yielded a composite z-score in experiment [11] of 0.0371. In addition, the z-score was -0.164 (inactive) in experiment [2]; -0.809 (inactive) in experiment [3]; -0.819 (inactive) in [4]; 0.956 (inactive) in [10]; 6.87 (inactive) in [12]; -0.29 (inactive) in experiment [13]. In addition, the z-score in experiment [14] is -1.1 (inactive); in experiment [15] it was -1.95 (inactive); in experiment [16], 0.263; in [17], 0.99 (inactive); in [18] it was -0.205 (inactive); in [19], 0.0913.
Regarding `[N-]=[N+]=NCc1ccccc1C[C@]1(C(N)=O)N=C(c2ccc(OCCCO)cc2)O[C@H]1c1ccccc1CN=[N+]=[N-]`, the composite z-score in experiment [1] was 0.447; in experiment [5], 1.68; in experiment [6] it was 0.17; in experiment [7], 0.105; in [8], 0.369; in experiment [9], -0.742. In experiment [11], this compound showed a composite z-score of 0.71. Besides, the z-score in [2] was -5.2 (inactive); in [3], 1.08 (inactive); in [4], -0.375 (inactive); in experiment [10], 0.0277 (inactive); in experiment [12] it was 29.3 (active); in experiment [13], 19.8 (active). In addition, the z-score was 1.82 (inactive) in [14]; 2.86 (inactive) in [15]; 2.41 in experiment [16]; -1.06 (inactive) in experiment [17]; 0.885 (inactive) in experiment [18]; -0.692 in [19].
For `COC(=O)C[C@H]1O[C@]2(C(=O)N(C)c3ccccc32)[C@@H](C)[C@@H]1[Si](C)(C)c1ccc(OC)cc1`, the composite z-score in experiment [1] was 0.259; in experiment [5], 0.781; in experiment [6], 0.138; in [7], 0.639; in experiment [8], 0.236; in [9], 0.661. In addition, in experiment [11], the composite z-score was -0.139. In addition, the z-score was -4.23 (inactive) in experiment [2]; 2.23 (inactive) in [3]; -1.58 (inactive) in experiment [4]; 2.42 (inactive) in [10]; 2.79 (inactive) in experiment [12]; -1.17 (inactive) in experiment [13]. The z-score was -0.168 (inactive) in experiment [14]; -2.34 (inactive) in experiment [15]; 1.11 in experiment [16]; 0.0822 (inactive) in [17]; 0.345 (inactive) in [18]; -0.451 in [19].
`CCN1C(C)=C(C(=O)OC)[C@@H](c2ccccc2)N2C(=O)[C@@]3(C(=O)OC)O[C@@]12[C@@H]1C(=O)N(C)C(=O)[C@@H]13`: the composite z-score is 0.601 in experiment [1]; 0.233 in [5]; -0.157 in experiment [6]; 0.587 in [7]; 0.368 in experiment [8]; 0.971 in [9]. For the same compound, in [11], the composite z-score was -0.0954. Further, the z-score was -0.674 (inactive) in [2]; 0.922 (inactive) in experiment [3]; -1.21 (inactive) in experiment [4]; -0.871 (inactive) in [10]; 0.339 (inactive) in experiment [12]; -1.13 (inactive) in [13]. In addition, the z-score is 0.0125 (inactive) in experiment [14]; -1.65 (inactive) in experiment [15]; 0.629 in experiment [16]; 1.52 (inactive) in [17]; -1.65 (inactive) in [18]; -0.267 in experiment [19].
